Assay results published in ChEMBL document CHEMBL3988442, “University of Dundee, Small-Polar-MMV Screening Library” (2021).
Out of some 48,000 compounds screened, about 13,000 (27%) showed an effect of 50% or more. This is one part of the list.

Each compound was assayed on Wolbachia pipientis (assay: Anti-Wolbachia Cell-Based Screen). Conditions: 5 µM.
Type: functional
Set-up: scale not given: in the data most compounds retested in dose-response had high values

Structure (SMILES)	Percent Effect
Cc1ccc(CC(=O)N2Cc3nccn3CC(Cn3cccn3)C2)cc1 (stereo unspecified)	-9.367%
CCNS(=O)(=O)C1CCN(C(=O)c2ccc(F)cc2)C1 (stereo unspecified)	4.07%
O=C(NCC1CCC2(CC1)OCCO2)c1cccc(-n2cccn2)c1	116.2%
CCC1=N[C@@]2(CC[C@@H]3CN(S(=O)(=O)CC)C[C@@H]32)C(=O)N1CC	5.096%
CCCNC(=O)C1CCN(Cc2csc(C(C)(C)C)n2)CC1	-3.863%
Cc1[nH]c2c(C)ccc(C)c2c1CC(=O)NCc1csc(N(C)C)n1	-37.05%
CC(=O)N[C@@H]1CN(C(=O)c2cc(C)oc2C)C[C@H]1c1ccc(C)o1	-1.342%
O=C(CSc1ccc(F)c(F)c1)NS(=O)(=O)c1ccc2c(c1)OCCO2	-0.1688%
O=C(C1CCOC1)N1CCc2ncc(CNc3ccccn3)n2CC1 (stereo unspecified)	-18.08%
COCCCN(C)Cc1nc2c(cnn2C)c(=O)[nH]1	-7.298%
CC(C)(C)C(=O)NCCc1ccn(-c2ccccc2)n1	8.286%
CCOC(=O)CN1CCC2(CC1)CC(NC(=O)c1ccccn1)CO2 (stereo unspecified)	-1.011%
CCOC(C)C(=O)NS(=O)(=O)c1cccc2cc(C)cnc12 (stereo unspecified)	6.301%
CN(Cc1ccccn1)C1COC2(CCN(Cc3nccs3)CC2)C1 (stereo unspecified)	-7.584%
c1cnnc(N2CCCC2CNCc2nc(-c3ccsc3)no2)c1 (stereo unspecified)	0.4887%
OC(CN1CCOCC1)c1ccc(OC(F)(F)F)cc1 (stereo unspecified)	-7.461%
O=C1CN(Cc2cn(CC3CCN(C4CCSCC4)CC3)nn2)CCN1	-10.54%
Cn1c(CS(=O)(=O)Cc2cccc(Cl)c2)cc(=O)n(C)c1=O	7.085%
Cc1ccc2c(c1)[C@@H](CC(=O)N1CCOCC1)CCO2	86.47%
CN(C)CC1CN(c2cnc3ccccc3n2)CCO1 (stereo unspecified)	11.03%
CNc1snc(C)c1C(=O)N1CCCC(n2ccnc2C(C)C)C1 (stereo unspecified)	1.946%
CCCN(C)CC1CCN(c2ccc(Br)c(C)n2)C1 (stereo unspecified)	-15.16%
Cn1cc(C2CCCN2C(=O)c2cn(-c3ccccc3)nn2)cn1 (stereo unspecified)	82.94%
CC(C)NC(=O)CNC(=O)c1csc(Cc2ccccc2F)n1	109.5%
NC(=O)C1=NC2=NS(=O)(=O)c3ccccc3N2N1Cc1ccccc1Cl	-9.423%
CC(C)CC(CO)NS(=O)(=O)Cc1ccon1 (stereo unspecified)	92.95%

Structure (SMILES)	Percent Effect
CCCn1cc(CN2CCCC2c2nccc(CN(C)C)n2)cn1 (stereo unspecified)	91.04%
CCOCc1ncn2c1CN(C(=O)Nc1ccc(CC)cc1)CC2	108%
COc1cc(N2CC[C@@H](OC)[C@@H]2Cc2ccccc2)ncn1	2.999%
Cc1nnnn1-c1ccc(CC(=O)N2CCOCC(O)C2)cc1 (stereo unspecified)	-21.98%
CCCn1[nH]cc/c1=N\C(=O)CN1CCCC1c1c(C)nn(C)c1C (stereo unspecified)	-11.65%
CN1CCCC2(CCN(S(=O)(=O)c3c(Cl)nc4sccn34)C2)C1=O (stereo unspecified)	-6.903%
O=C(COCC1CC1)Nc1cc(S(=O)(=O)NC2CC2)ccc1F	1.35%
COc1nn(C)c2c1CCCN(C(=O)c1c[nH]cn1)C2	-44.84%
CCOCC(=O)Nc1cc(C)cnc1OC	-15.44%
CC(=O)Nc1ccc(Oc2ccc(CN3CCCC3)cc2F)cc1	96.27%
Cl.Cn1nc(C2CCCN(Cc3cc(F)ccc3F)C2)c2nccnc21 (stereo unspecified)	109%
CC(=O)NCc1noc2c1CN(Cc1ccsc1)CC2	-0.8794%
CCC(NCc1ccccc1)c1ccccc1OCC(=O)NC (stereo unspecified)	-0.2413%
Cc1c(C(=O)N2CCCOCC2)nnn1-c1cccc2cnccc12	5.187%
CCC(C)Sc1ncc(-c2c(C#N)c(N)nc3c2COCC3)cn1 (stereo unspecified)	95.02%
Cn1cc(C(O)CNC(=O)Nc2cc(F)ccc2-n2cccn2)cn1 (stereo unspecified)	-4.933%
O=C(CC1COCCN1C(=O)c1cscn1)c1ccccc1 (stereo unspecified)	5.406%
CC(C)(C)OC(=O)NCCC(=O)N(CCC#N)Cc1ccco1	11.1%
Cc1nn(C)c(Cl)c1C1CCCN1CC(=O)NCc1ccccn1 (stereo unspecified)	-3.313%
CN1C(=O)CC2(CCN(Cc3cnn(C)c3)CC2)c2ccccc21	0.9694%
O=C(Cc1cn2ccsc2n1)N1CCCC(n2cncn2)C1 (stereo unspecified)	-11.33%
O=C(NCC1CC1)C1CN(C(=O)NC2CCCC2)Cc2cncn2C1 (stereo unspecified)	100.7%
Cc1nn(CC(C)C)c(N(C)C)c1CNCCS(C)(=O)=O	-9.669%
Cc1ncsc1C(=O)N1CCCC(c2cc(C(F)F)n3ncnc3n2)C1 (stereo unspecified)	110.2%
Nc1cc(C(=O)N2C[C@H]3CC[C@@H]2CN(Cc2cccnc2)C3)ccn1	-14.93%
CCc1csc(C2CCCN(C(=O)c3ccc(OC)nc3)C2)n1 (stereo unspecified)	6.728%

Structure (SMILES)	Percent Effect
Cn1ccc(C2CCCCN2C(=O)c2cccc(Cn3cccn3)c2)n1 (stereo unspecified)	-10.23%
Cc1ccc(CC(=O)N2CCCC(c3nc(C)cs3)C2)cn1 (stereo unspecified)	-6.398%
COCc1nc(C(=O)N2CCN(c3nccc(OC)n3)CC2)cs1	-10.67%
O=C(Cn1ccnc1)N1C[C@@H]2CC[C@H](Oc3cccc(F)c3)[C@@H]2C1	109%
CCCN(CCc1ccccn1)C(=O)Cn1cc(C)cn1	98.5%
O=C(CCNc1ncccn1)N1CCCC(n2ccnc2)C1 (stereo unspecified)	-7.544%
CC(=O)N1CC(=O)N(c2cnn(C)c2)CC12CCN(Cc1ccco1)C2 (stereo unspecified)	98.22%
NC(=O)C1(CCCc2ccccn2)CCCN(Cc2ccncc2)C1 (stereo unspecified)	119.7%
COC(=O)N1CCCN(C(=O)NCc2ccc(Cl)s2)CC1	11.92%
COc1ccc(Nc2nc3c(C)nn(C)c3c(=O)n2C)c(OC)c1	-1.628%
CCN1CCCC(c2c(-c3ccccc3)ncn2CC(N)=O)C1 (stereo unspecified)	0.7504%
CS(=O)(=O)N1CCOCC2(CN(Cc3ccco3)CCO2)C1.O=C(O)C(F)(F)F (stereo unspecified)	-8.773%
CN1CCN(C(=O)[C@H]2C[C@@H]3CN(c4ncc(F)cn4)C[C@@H]3N2C)CC1.O=C(O)C(F)(F)F.O=C(O)C(F)(F)F.O=C(O)C(F)(F)F	6.01%
CS(=O)(=O)CCNCc1ccc(OCc2ccncc2)cc1	4.954%
CCC(C)(C)n1nnnc1C(c1cccs1)N1CCc2ccccc21 (stereo unspecified)	114.5%
CN1CC(=O)N(c2cccc(F)c2)CC12CCN(Cc1cccnc1)C2.O=C(O)C(F)(F)F.O=C(O)C(F)(F)F.O=C(O)C(F)(F)F (stereo unspecified)	-7.08%
c1cc(CNCCC2CCCO2)ccn1 (stereo unspecified)	-4.656%
O=C1CCCN1Cc1ncn2c1CN(C(=O)c1cccc(F)c1)CCC2	7.876%
CCN(Cc1nc2c(cnn2C)c(=O)[nH]1)Cc1ccccc1Cl	128.5%
CC(C)C(=O)N1CCCc2c(cnn2-c2ccccc2)C1	142.7%
CC(=O)N(Cc1noc(C2CC2)n1)C1CCN(Cc2nccn2C)C1 (stereo unspecified)	3.362%
CC(CCc1ccccc1)NC(=O)CN1CCOCC1 (stereo unspecified)	-21.53%
CC(C)(C)c1cc(C(=O)NCCn2nc3ccccn3c2=O)[nH]n1	15.5%
CS(=O)(=O)N1CC2(CCN(C3CCCCC3)CC2)Cc2ccccc21	114.5%
CC(=O)Nc1nc(C(=O)NCCOc2ccccc2F)cs1	-9.068%
COc1ncc(C(=O)N2CCC3(CC2)C(=O)Nc2ccccc23)cn1	-4.36%

Structure (SMILES)	Percent Effect
COCCn1c(=O)n(Cc2ccc(Cl)s2)c2cc(C(=O)O)ccc21	5.462%
O=C(O)C(F)(F)F.O=C(c1cccnc1)N1C[C@@H](c2ccccc2)[C@@]2(CCNC2=O)C1	-21.16%
O=C(Cn1cnc(-c2cccs2)cc1=O)Nc1cccnc1	14.09%
O=C(NCc1ccc(CN2CCCC2)cc1)NCc1ccon1	-9.348%
CC(=O)N1CC2(CCCN(Cc3ccc(Cl)cc3)C2)Cc2ccccc21 (stereo unspecified)	131.8%
Nc1no[n+]([O-])c1C(=O)NCc1ccccn1	131.2%
Cc1cnc2n(c1=O)C(CC(=O)NCc1ccc(F)cc1)CS2 (stereo unspecified)	120.7%
CC(C)=CCCC1(C)C=Cc2c(cc(C)n(CC(=O)O)c2=O)O1 (stereo unspecified)	107.4%
CN1CC(C(=O)N(C)Cc2cc(-c3cccnc3)no2)NC1=O (stereo unspecified)	-3.484%
Cc1cccc(CS(=O)(=O)c2nnc(N3CCOCC3)s2)c1	-9.139%
CC(C)C(C)N1Cc2cccc(NCC(=O)N(C)C)c2C1 (stereo unspecified)	11.84%
CC(C)c1noc(CN2CCN(C(=O)c3ccc(F)cc3)CC2)n1	109.7%
CNC(=O)c1cnc2c(C)csc2c1	142.5%
CO[C@H]1CCN(Cc2c(C)noc2C)[C@@H]2CN(Cc3ccncc3)C[C@H]12.O=C(O)C(F)(F)F.O=C(O)C(F)(F)F.O=C(O)C(F)(F)F	106.3%
O=C(c1cc(COc2ccc3c(c2)OCO3)[nH]n1)N1CCCC(O)C1 (stereo unspecified)	-9.09%
Cc1cc(Cl)ccc1C(=O)N1C[C@H](C2CC2)[C@@H](N)C1	-41.17%
Cc1nccn1-c1ccc(CNS(=O)(=O)N2CCCCC2C)cn1 (stereo unspecified)	6.496%
CC1(C)CC1(C(=O)N1CC(c2cccnc2)C1)c1ccccc1F (stereo unspecified)	-22.23%
COc1ccc(CCC(=O)N(C)CCN2CCOCC2)cc1OC	6.913%
CCC(C)c1csc(NC(=O)c2sc(-c3nnc[nH]3)nc2C)n1 (stereo unspecified)	-26.52%
Cc1cc(NC(=O)CN2CCCC(Cn3cncn3)C2)no1 (stereo unspecified)	-8.5%
CC(C)(C)c1nnc(CN2CCN(S(C)(=O)=O)CC2)o1	12.09%
CN(C1CCCCC1)S(=O)(=O)N1CCN(Cc2ccon2)CC1	-9.326%
